In all, about 69,000 compounds went through this assay and about 8,600 (12%) showed an effect of 50% or more. The list comes from a sample in which strong results are over-represented; it also holds similar structures and randomly drawn compounds.

The assay concerns Plasmodium berghei. The assay is described as follows: Screen against P. berghei liver stage (PbLuc), transformed with Luciferase, at 10uM. The format is functional, HepG2. Particulars: tested at 10 uM.
`Cc1ccc(CNC(=O)NCc2ccco2)s1`: the INHIBITION is listed as 10.7%. In the case of `CN(C)C(=O)CN1C[C@H]2CC[C@@H](C1)N(Cc1cccc(Cl)c1Cl)C2`, the INHIBITION amounted to 61.8%.

Take `CCC1c2ccsc2CCN1C(=O)NCc1cc(C)on1` (centres undefined): the INHIBITION is listed as 11.915%. `c1ccc(-c2nc(CN3CCc4c(ncn4C4CC4)C3)cs2)cc1`: the INHIBITION is 34.1%. For `CC(C)CCC(=O)N1CCN(C(=O)c2ccc3nccn3c2)CC1`, the INHIBITION came out at 24.2%. Next, `Cc1n[nH]c(C)c1C1COCCN1C(=O)c1ccc2c(c1)CCO2` (centres undefined): 32.125%; `COCCC(=O)NCCc1nc2cc(-c3ccc(OC)cc3)ncn2n1`: 23.5%; `Cn1cnc(S(=O)(=O)N2CC3(CCN(c4ccccc4)C3)C2)c1`: 53%. Next, `Cc1cc(C)nc(NC2CC(=O)N(C)C2)n1` (centres undefined): 63.3%; `O=C(C1CC=CC1)N1CCC2(CCN(Cc3cccc(F)c3)CC2)C1`: 59.8%. Turning to `Cc1nnc(CN2CCCC2c2ccc(C(C)(C)C)cc2)o1` (centres undefined), the INHIBITION is listed as 38.8%. For `c1nc2c(c(-c3ccsc3)n1)CCN(Cc1ccoc1)CC2` the value was 20.1%; for `Cc1nc(COCc2cnc3n2CCN(C2CCC2)C3C)cs1` (centres undefined), -12.6%. For `O=C(CCN1CCOCC1)Nc1cccc(CNCc2cccs2)c1` the value was 49.2%; for `CCCc1nnc(NCCn2nc(C)c(Cl)c2C)o1`, 13.7%; for `Cc1ccc(N2CCN(C(=O)CN3C[C@H]4CC[C@@H]3C4)CC2=O)cc1`, 32.1%. Regarding `Cc1ncc(-c2ccnc(N3CC[C@H](O)C3)n2)c(-c2cccnc2)n1`, the INHIBITION is on record as -13.7%. Next, `CN(C)CCC1CCN(Cc2ccn(C)c(=O)c2)CC1`: -8.11%. For `COCCOc1cccc(C(=O)N2CCCC(n3ccnc3C)C2)c1` (centres undefined) the value was 44.3%; for `CC(=O)N1CCN(Cc2ccccn2)CC2(CC(=O)N(C)C2)C1` (centres undefined), 14.1%.

Turning to `Cn1cnc2c1C(C(=O)N1CCCO1)N(C(=O)c1ccccc1)CC2` (centres undefined), the INHIBITION was 70.4%. Consider `CCN1CCN(C(=O)c2cc(NC(=O)c3ccccc3)n(C)n2)CC1`, for which the INHIBITION came out at 75.7%. `CCn1cc(CN2CCCN(C(=O)CCc3nccs3)CC2)cn1`: the INHIBITION was found to be 1.78%. Consider `CN1C(=O)CO[C@H](c2ccc(NC(=O)c3cccc(F)c3)cc2)[C@H]1CO`, for which the INHIBITION was 38.1%. For `CCOCCCNC(=O)c1nc2c(s1)CCCN2c1ccc(C)nn1` the value was 35.8%; for `CNC(=O)[C@@H]1[C@@H](c2ccccc2)CN2CCN(Cc3cc(C)no3)C[C@H]12`, 31.3%.

`CCn1cc(S(=O)(=O)N(CCc2ccccc2)Cc2ccn(C)n2)cn1`: the INHIBITION is given as 21.425%.

In the case of `OC1(CNCCCN2CCc3ccccc32)CCNC1` (centres undefined), the INHIBITION came out at 30.7%. For `Cc1nc(CN2CCN(C(=O)c3ccc(=O)n(C)c3)CC2)cs1` the value was -15.9%.

`N#Cc1cccnc1N1CCCC(CO)(CCOc2ccccc2)C1` (centres undefined): the INHIBITION came to 23.8%. For `Cc1cc(N2CCCC2)c(C#N)c(C)n1` the value was 4.62%.

Take `O=S(=O)(C1CC1)N1CCc2c(CN3CCOCC3)cncc2C1`: the INHIBITION turned out to be 12.6%. Take `Cc1nnc(CN(C)CC(=O)NC(C)(C)c2ccc(F)cc2)n1C`: the INHIBITION is 10.1%. For `CN(C)C(=O)CCS(=O)(=O)Cc1coc(-c2ccc(F)cc2)n1` the value was -23.4%; for `c1cc(CNc2nnc(Cc3ccsc3)o2)cs1`, -86.6%; for `Cc1cc(-c2cnc(N3CCCC3)nc2-c2ccc(C)s2)on1`, 32.3%.

Take `Cc1ncsc1C(=O)NCCNC(=O)OC(C)(C)C`: the INHIBITION is recorded as -7.93%. Next, `COCCCSc1ccc(NCc2scnc2C)cc1`: 95.4%; `CN(CC(O)CO)c1nc(-c2cccnc2)nc2c1CCNC2` (centres undefined): 26.1%; `Cc1nc(Nc2nccs2)cc(C2CCCN2C2CCOCC2)n1` (centres undefined): 52.3%. As to `CCOc1ccccc1C(=O)N1CC(=O)N(C2CCC2)CC(O)C1` (centres undefined), the INHIBITION was 16.9%.

Take `OCC1(O)CCCN(Cc2ccccc2OCCc2ccccc2)CC1` (centres undefined): the INHIBITION stood at 52.6%. For `O=C(c1ccc2c(c1)COC2)N1CCCC(n2cncn2)C1` (centres undefined) the value was 0.411%. Next, `Cc1ccnc(C2CN(Cc3ccc(-c4ccccc4C(=O)O)o3)C2)n1`: 14.35%; `COc1ccc(C2CCCN2C(=O)NCCNc2ccccn2)cc1` (centres undefined): -21.2%. Next, `COCCN(Cc1ccc(C)cc1)CC1CCOC1` (centres undefined): 67.4%; `Cn1nnc2c1CCN(S(C)(=O)=O)C2COCc1ccccc1` (centres undefined): 53%. Consider `Cc1cc(-n2cncn2)n2ncnc2n1`, for which the INHIBITION came out at 47.1%. Next, `Cc1cc(C(=O)N2CCC3(CC2)COCCN(c2cccnc2)C3)[nH]n1`: 24.6%; `Cc1nc(-c2cccnc2)ncc1C(=O)N1CCC(c2ncc[nH]2)CC1`: 21.6%; `COc1ccccc1CN(C)c1nccc(-c2cn(C)nc2C)n1`: 82.3%. As to `O=C(CC1CC1)NCc1cn2c(n1)CN(Cc1nccs1)CC2`, the INHIBITION was found to be 33.4%. For `Cc1nc(N2CCCC2)ncc1-c1cc(O)nc(N2CCN(C)CC2)n1` the value was 20.1%. For `CCc1nnc2n1CCN(C(=O)c1ccc3[nH]nnc3c1)C2` the value was -1.85%.

The record behind these values is ChEMBL document CHEMBL4513216, “Probing the Open Global Health Chemical Diversity Library for Multistage-Active Starting Points for Next-Generation Antimalarials” (ACS Infect Dis, 2020).
